# ± gives the standard deviation.
# T1: HaloTag-ATRX ADD domain (163-292)
# T1 chain: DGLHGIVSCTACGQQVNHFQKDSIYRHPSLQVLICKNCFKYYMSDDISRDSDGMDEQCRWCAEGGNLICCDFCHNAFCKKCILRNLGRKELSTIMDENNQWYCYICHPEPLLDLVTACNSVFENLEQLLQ
# What was measured:
# Assay in all cases: peptide microarray binding signal (635 nm), min-max normalized on array (fraction of array maximum); higher = stronger binding
# [1] = target: T1, HaloTag-ATRX ADD domain (163-292)
# Protocol: (§1)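 Histone 13-mer peptides were synthesized as cellulose conjugates with a C-terminal 20-atom PEG linker and printed in triplicate on nitrocellulose. The sequence given is the unmodified backbone; PTMs (Kme1/2/3, Kac, Sph/Tph, Rme/Rme2a/Rme2s, Rcit) are listed in the label and the 'peptide modifications' condition. Slides were probed at 4 °C for 1 h with biotin-labelled (HQ)5-HaloTag reader fusions (ATRX-ADD, ING2-PHD) then streptavidin-Alexa647, or with rabbit histone antibodies then anti-rabbit Alexa647. The mean 635 nm signal of the triplicate spots was scaled 0-1 between the lowest and highest values on each array.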
# [2] = target: HaloTag-ING2 PHD (mouse Ing2 200-280)
# Protocol: as §1
# [3] = target: anti-H3K4me3 antibody ab8580
# Protocol: as §1
# [4] = target: anti-H3K9me3 antibody ab8898
# Protocol: as §1
# [5] = peptide region: H2B 1-13, peptide modifications: H2BK5ac H2BS6ph, binder concentration: 1:2,000 dilution
# [6] = peptide region: H2B 1-13, peptide modifications: H2BK5ac H2BS6ph, binder concentration: 1:10,000 dilution
# [7] = peptide region: H2B 1-13, peptide modifications: H2BK5ac, binder concentration: 1:2,000 dilution
# [8] = peptide region: H2B 1-13, peptide modifications: H2BK5ac, binder concentration: 1:10,000 dilution
# [9] = peptide region: H2B 1-13, peptide modifications: H2BK11ac, binder concentration: 1:2,000 dilution
# [10] = peptide region: H2B 1-13, peptide modifications: H2BK11ac, binder concentration: 1:10,000 dilution
# [11] = peptide region: H2B 1-13, peptide modifications: H2BS6ph, binder concentration: 1:2,000 dilution
# [12] = peptide region: H2B 1-13, peptide modifications: H2BS6ph, binder concentration: 1:10,000 dilution
# [13] = peptide region: H2B 7-19, binder concentration: 1:2,000 dilution
# [14] = peptide region: H2B 7-19, binder concentration: 1:10,000 dilution
binder,measurement,setting,value
PEPAKSAPAPKKG [H2B 1-13 P E P A Kac Sph A P A P K K G],peptide microarray binding signal,"[1]; peptide region: H2B 1-13, peptide modifications: H2BK5ac H2BS6ph, binder concentration: 50 nM",0.00433 ± 0.00028
same,peptide microarray binding signal,"[1]; peptide region: H2B 1-13, peptide modifications: H2BK5ac H2BS6ph, binder concentration: 500 nM",0.00467 ± 0.0018
same,peptide microarray binding signal,"[2]; peptide region: H2B 1-13, peptide modifications: H2BK5ac H2BS6ph, binder concentration: 10 nM",0.00442 ± 0.0003
same,peptide microarray binding signal,"[2]; peptide region: H2B 1-13, peptide modifications: H2BK5ac H2BS6ph, binder concentration: 100 nM",0.00872 ± 0.0029
same,peptide microarray binding signal,[3]; [5],0.00217 ± 0.0016
same,peptide microarray binding signal,[3]; [6],0.000628 ± 1.3e-05
same,peptide microarray binding signal,[4]; [5],0.000332 ± 2.6e-05
same,peptide microarray binding signal,[4]; [6],0.000865 ± 2.4e-05
PEPAKSAPAPKKG [H2B 1-13 P E P A Kac S A P A P K K G],peptide microarray binding signal,"[1]; peptide region: H2B 1-13, peptide modifications: H2BK5ac, binder concentration: 50 nM",0.005486 ± 3.9e-05
same,peptide microarray binding signal,"[1]; peptide region: H2B 1-13, peptide modifications: H2BK5ac, binder concentration: 500 nM",0.0105 ± 0.00072
same,peptide microarray binding signal,"[2]; peptide region: H2B 1-13, peptide modifications: H2BK5ac, binder concentration: 10 nM",0.0119 ± 0.00078
same,peptide microarray binding signal,"[2]; peptide region: H2B 1-13, peptide modifications: H2BK5ac, binder concentration: 100 nM",0.0115 ± 0.00093
same,peptide microarray binding signal,[3]; [7],0.00421 ± 0.0021
same,peptide microarray binding signal,[3]; [8],0.00137 ± 4.9e-05
same,peptide microarray binding signal,[4]; [7],0.00192 ± 0.00022
same,peptide microarray binding signal,[4]; [8],0.0019 ± 0.00011
PEPAKSAPAPKKG [H2B 1-13 P E P A K S A P A P Kac K G],peptide microarray binding signal,"[1]; peptide region: H2B 1-13, peptide modifications: H2BK11ac, binder concentration: 50 nM",0.00254 ± 0.00043
same,peptide microarray binding signal,"[1]; peptide region: H2B 1-13, peptide modifications: H2BK11ac, binder concentration: 500 nM",0.001762 ± 1.6e-05
same,peptide microarray binding signal,"[2]; peptide region: H2B 1-13, peptide modifications: H2BK11ac, binder concentration: 10 nM",0.0156 ± 0.012
same,peptide microarray binding signal,"[2]; peptide region: H2B 1-13, peptide modifications: H2BK11ac, binder concentration: 100 nM",0.00113
same,peptide microarray binding signal,[3]; [9],0.000774 ± 9.3e-05
same,peptide microarray binding signal,[3]; [10],0.000342 ± 3.8e-06
same,peptide microarray binding signal,[4]; [9],0.000302 ± 1.1e-05
same,peptide microarray binding signal,[4]; [10],0.000404 ± 4.4e-06
PEPAKSAPAPKKG [H2B 1-13 P E P A K Sph A P A P K K G],peptide microarray binding signal,"[1]; peptide region: H2B 1-13, peptide modifications: H2BS6ph, binder concentration: 50 nM",0.00342 ± 3.7e-05
same,peptide microarray binding signal,"[1]; peptide region: H2B 1-13, peptide modifications: H2BS6ph, binder concentration: 500 nM",0.00543 ± 0.00012
same,peptide microarray binding signal,"[2]; peptide region: H2B 1-13, peptide modifications: H2BS6ph, binder concentration: 10 nM",0.00346 ± 0.00017
same,peptide microarray binding signal,"[2]; peptide region: H2B 1-13, peptide modifications: H2BS6ph, binder concentration: 100 nM",0.00425 ± 0.00022
same,peptide microarray binding signal,[3]; [11],0.00245 ± 6.6e-05
same,peptide microarray binding signal,[3]; [12],0.000799 ± 8.3e-06
same,peptide microarray binding signal,[4]; [11],0.00068 ± 1e-05
same,peptide microarray binding signal,[4]; [12],0.000923 ± 9.6e-06
APAPKKGSKKAVT [H2B 7-19 A P A P K K G S K K A V T],peptide microarray binding signal,"[1]; peptide region: H2B 7-19, binder concentration: 50 nM",0.002382 ± 1.1e-05
same,peptide microarray binding signal,"[1]; peptide region: H2B 7-19, binder concentration: 500 nM",0.00743 ± 0.0029
same,peptide microarray binding signal,"[2]; peptide region: H2B 7-19, binder concentration: 10 nM",0.00328 ± 6.2e-05
same,peptide microarray binding signal,"[2]; peptide region: H2B 7-19, binder concentration: 100 nM",0.00283 ± 4.6e-05
same,peptide microarray binding signal,[3]; [13],0.0043 ± 0.0018
same,peptide microarray binding signal,[3]; [14],0.00114 ± 1.2e-05
same,peptide microarray binding signal,[4]; [13],0.00116 ± 9.9e-05
same,peptide microarray binding signal,[4]; [14],0.001211 ± 1.2e-05

# Reference: the supplement of paper PMC4022240
